Each structure is given as a SMILES string. Out of some 1,400 compounds screened, about 10 (0.7%) were called active. No rule for the calls is given here. These entries were drawn from the full list. Measured potencies and affinities stand elsewhere.

A short description of the test: viability loss in BHK-21 cells – cell-based, plate reader, cherry-pick samples, cytotoxicity control, dose response (AID 687030).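 Also: cells were exposed to compound for three days before reading.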 Conditions: series mostly up to 19.5 µM.
For `Cc1ccc(N(C)C(=O)N2CCN(S(=O)(=O)c3ccc(C)cc3)CC2)cc1`, the call was inactive.
On to `CCOC(=O)c1[nH]c2ccccc2c1NC(=O)c1ccc2c(c1)OCO2`, for which the call was inactive.
As to `Cc1cccc(N(C(=O)Cn2nnc3ccccc32)C(C(=O)NC(C)(C)C)c2ccsc2)c1` (stereo not drawn), the outcome was inactive.
With `O=C(CNC(=O)N1CC(=O)Nc2ccccc21)NCc1ccc(F)cc1` the entry was “inactive”.
To `Cc1noc(C)c1S(=O)(=O)N(C)C[C@H]1OCCCC[C@@H](C)Oc2ccc(NC(=O)Nc3ccc4c(c3)OCO4)cc2C(=O)N([C@@H](C)CO)C[C@H]1C` belongs “inactive”; to `CCOC(=O)c1[nH]c(C)c(C(=O)OCC(=O)N2CC(=O)Nc3ccccc32)c1C`, “inactive”; to `CC1CCCCN1CCCNC(=O)c1ccc2nc(N3CCCCC3)sc2c1` (stereo not drawn), “inactive”.
On to `CCOC(=O)c1sc(NC(=O)c2ccncc2)c(C#N)c1C`, for which the result was inactive.
To `CC(C)C(=O)Nc1nnc(S(=O)(=O)N2CCc3ccccc32)s1` belongs “inactive”; to `Fc1ccc(CCN2CCN=C2Nc2ccccc2)cc1`, “inactive”.
With `CCC(C)[C@H]1COCCS(=O)(=O)N1Cc1ccc(Br)cc1` (stereo partly drawn) the entry was “inactive”; with `O=C(N[C@@H]1C=C[C@H](CC(=O)N2CCc3ccccc3C2)O[C@@H]1CO)C1CCC1`, “inactive”.
Turning to `COc1cc2cc(CCCOC(=O)CCC(=O)O)oc(=O)c2cc1OC`, the compound was classed as inactive.
For the compound `CC1Cc2ccccc2N1S(=O)(=O)c1cnc(Cl)c(Br)c1` (stereo not drawn), the compound was called inactive.
With `O=C(O)c1cccc(-c2csc(C(O)c3ccc(F)c(F)c3)n2)c1` (stereo not drawn) the entry was “inactive”; with `O=C(O)c1ccccc1C(=O)NCc1c(Cl)cccc1Sc1ccc(Cl)cc1`, “inactive”.
In the case of `COc1ccc(CCN2CC(C(=O)NCCc3cn[nH]c3)CCC2=O)cc1` (stereo not drawn), the outcome was inactive.
To `CNC(=O)C[C@H]1CC[C@@H]2[C@H](COc3ccc(NC(=O)c4ccc(F)c(F)c4)cc3C(=O)N2C)O1` belongs “inactive”.
With `COc1cc2c(cc1OC)CN(C(=O)CCOc1ccccc1C)CC2` the entry was “inactive”; with `N#Cc1cccnc1N1CCN(C(=O)c2ccccc2)CC1`, “inactive”.
With `O=C(NCC[C@H]1CC[C@H](NS(=O)(=O)c2ccc(Oc3ccccc3)cc2)[C@@H](CO)O1)C1CC1` the entry was “inactive”.
As for `CCCCCc1c(-c2ccccc2OC)ncn1CCc1ccccc1OC`, the compound was called inactive.
To `O=C(Nc1cccc(S(=O)(=O)N2CCCCCC2)c1)c1ccc2ccccc2n1` belongs “inactive”; to `Cc1ccc(C(=O)O/N=C(\N)c2ccccn2)cc1`, “inactive”.
With `CCc1nc2ccc(C(=O)N(CC)CCN(C)C)cn2c1N(C)C(=O)c1cccc(OC)c1` the entry was “inactive”.
As to `C[C@@H]1CN([C@@H](C)CO)C(=O)c2cc(NS(=O)(=O)c3ccc(Cl)cc3)ccc2O[C@@H](C)CCCCO[C@H]1CN(C)CC1CC1`, the result was inactive.
As for `O=C(c1ccncc1)N1CCCC(N2CCN(c3cccc(C(F)(F)F)c3)CC2)C1` (stereo not drawn), the call was inactive.
With `O=C(c1cc(C2CC2)on1)N1CCCC(N2CCN(c3cccc(C(F)(F)F)c3)CC2)C1` (stereo not drawn) the entry was “inactive”; with `O=S(=O)(NCc1c(Cl)cccc1Oc1ccccc1)c1ccccc1`, “inactive”; with `CCOc1ccc(C(=O)NCC(=O)N2CCCCCCC2)cc1`, “inactive”.
With `O=C(O)C[C@H]1C=C[C@@H](NC(=O)CCN2CCCCC2)[C@@H](CO)O1` the entry was “inactive”; with `CC1CCOC(c2coc3ccccc3c2=O)O1` (stereo not drawn), “inactive”.
Turning to `COc1ccc(Br)cc1[C@H]1[C@H]2C=CC[C@@H](C)[C@@H]2C(=O)N1Cc1ccccc1`, the result was inactive.
On to `O=C(Nc1cccc(-n2cnnn2)c1)C1CCCN(C(=O)Cc2cccc(Cl)c2)C1` (stereo not drawn), for which the call was inactive.
With `CC(C)CN(C(=O)c1cc(Cl)nc2ccccc12)c1c(N)n(Cc2ccccc2)c(=O)[nH]c1=O` the entry was “inactive”; with `O=C(O)[C@H]1[C@H](CO)[C@H]2Cn3c(ccc(/C=C/c4ccccc4)c3=O)[C@H]2N1C(=O)c1cnccn1`, “inactive”.
To `CN(CC(=O)Nc1ccc(F)cc1)C(=O)COC(=O)c1nc(Cl)ccc1Cl` belongs “inactive”.
To `CC(C)(C)OC(=O)CNC(=O)c1[nH]cnc1C(=O)N[C@@H](Cc1ccccc1)C(=O)OC(C)(C)C` belongs “inactive”; to `CCOc1ncccc1C(=O)NNC(=O)c1cccc(S(=O)(=O)Nc2ccccc2OC)c1`, “inactive”.
`COc1cccc(N2CCN(C(=O)c3cccc(NC4=NC5CS(=O)(=O)CC5S4)c3)CC2)c1` (stereo not drawn): the result was inactive.
With `COc1cc(NC(C)=O)c2ncccc2c1Br` the entry was “inactive”; with `CC(=O)Nc1cccc2ncccc12`, “inactive”; with `OC(COC(c1ccc(F)cc1)c1ccc(F)cc1)CN1CCCC1` (stereo not drawn), “inactive”.
For `Cc1ccc(C(=O)Nc2ccc(CN3CCCCC3)cc2)c(C)c1`, the result was inactive.
As to `CN1CCC2CC1c1cc(-c3ccc(C(F)(F)F)cc3)ccc12` (stereo not drawn), the outcome was inactive.
With `O=C(C[C@@H]1CC[C@H]2[C@@H](COC[C@@H](O)CN2Cc2cccc(Cl)c2)O1)N1CCOCC1` the entry was “inactive”; with `O=C(C[C@H]1CC[C@H]2[C@@H](COC[C@@H](O)CN2Cc2cccc(C(F)(F)F)c2)O1)NCc1ccc(F)cc1`, “inactive”.
With `C[C@@H]1CCCCO[C@H](CN(C)S(=O)(=O)c2ccccc2)[C@@H](C)CN([C@@H](C)CO)C(=O)c2cc(NC(=O)CCCN(C)C)ccc2O1` the entry was “inactive”.
With `COc1ccc(S(=O)(=O)N(C)C[C@@H]2Oc3ccc(NS(=O)(=O)c4ccccc4)cc3C(=O)N([C@H](C)CO)C[C@H]2C)cc1` the entry was “inactive”; with `CCNC(=O)C[C@H]1CC[C@H]2[C@@H](COC[C@@H](O)CN2Cc2ccc(Cl)c(Cl)c2)O1`, “inactive”; with `CCNC(=O)C[C@H]1CC[C@H]2[C@@H](COC[C@H](O)CN2Cc2ccc(Cl)c(Cl)c2)O1`, “inactive”.
`CCC1CN(S(=O)(=O)c2ccc3c(c2)NC(=O)CC(=O)N3)c2cc(Cl)ccc2O1` (stereo not drawn): the result was inactive.
Take `Cc1cc(OCC(=O)NC(Cc2c[nH]c3ccc(O)cc23)C(=O)O)c2c(C)c(C)c(=O)oc2c1` (stereo not drawn): the call was inactive.
In the case of `COc1cccc(CNC(=O)[C@@H]2CCCN2C(=O)[C@H]2CCCCN2C(=O)c2ccc(Cl)cc2)c1`, the compound was called inactive.
With `CCCCn1c(N)c(N(CC)C(=O)c2cc(C)cc(C)c2)c(=O)[nH]c1=O` the entry was “inactive”; with `CC(C)CCC(O)(c1ccccc1)C(CN1CCOCC1)c1ccccc1` (stereo not drawn), “inactive”.
`C[C@@H]1CCCCO[C@H](CN(C)S(=O)(=O)c2ccc(Cl)cc2)[C@H](C)CN([C@H](C)CO)C(=O)c2cc(N(C)C)ccc2O1`: the compound was classed as inactive.
With `C=CCOc1ccccc1CN1CCC(Cc2ccccc2)CC1` the entry was “inactive”; with `C[C@@H]1CCCCO[C@@H](CN(C)C(=O)c2ccccc2)[C@@H](C)CN([C@H](C)CO)C(=O)c2cc(NC(=O)CCC(F)(F)F)ccc2O1`, “inactive”; with `CC1(C)CN(Cc2cccnc2)C(=O)[C@H]1CC(=O)Nc1ccc(Br)cc1`, “inactive”.
To `Cc1cc(NC(=O)Cn2c(=O)oc3ccc(Cl)cc32)no1` belongs “inactive”.
As for `COc1cc(OC)cc(C(=O)Nc2ccc3nc4n(c(=O)c3c2)CCCC4)c1`, the compound was called inactive.
Regarding `CC(C)(C)NC(=O)c1cccc(NC(=O)c2ccc3c(c2)C(=O)N(C(C)(C)C)C3=O)c1`, the result was inactive.
With `CN(Cc1ccc(Cl)c(Cl)c1)C(=O)C1CC(=O)N(c2ccc3c(c2)OCCO3)C1` (stereo not drawn) the entry was “inactive”; with `COc1ccc(CN2C(=O)CCC2(C)c2nnnn2Cc2ccccc2)cc1` (stereo not drawn), “inactive”.
With `Cc1cc(C)c(OCCCNC2CCCC2)c(Br)c1` the entry was “inactive”; with `COc1cc(O)c(C(CC(=O)N2CCCC(C)C2)c2cc(OC)c(OC)c(OC)c2)c(OC)c1` (stereo not drawn), “inactive”.
For `CN(C)c1ccc(CC(=O)N2CCCC(c3cc(C(=O)Nc4ccc(F)c(Cl)c4)no3)C2)cc1` (stereo not drawn), the compound was classed as inactive.
As to `C/C=C/c1cnc2c(c1)C(=O)N([C@H](C)CO)C[C@H](C)[C@H](CN(C)S(=O)(=O)c1ccccc1)O2`, the compound was called inactive.
As for `Cc1ccc(S(=O)(=O)N2CC[C@@H]3[C@H](CO)Nc4ccc(-c5ccccc5F)cc4[C@@H]32)cc1`, the call was inactive.
To `COc1ccc(-c2ccc3c(c2)[C@H]2[C@H](CCN2C(=O)CN2CCOCC2)[C@@H](CO)N3)cc1` belongs “inactive”.
Take `Cc1ccc(CNC(=O)[C@H](C)N2C(=O)N3CCc4c([nH]c5ccccc45)[C@@]3(C)C2=O)cc1`: the result was inactive.
As to `C/C(=N/NC(=O)CCC(=O)Nc1cccc(Cl)c1)c1ccc(C)cc1`, the result was inactive.
To `CC(C)(C)NC(=O)C(c1cccc2ccccc12)n1c(=O)c(-c2ccccc2)nc2ccccc21` (stereo not drawn) belongs “inactive”; to `CCOc1ncccc1C(=O)OCC(=O)NCc1ccc(C(=O)OC)cc1`, “inactive”.
For `C[C@@H]1CCCCO[C@H](CN(C)C(=O)Nc2cccc3ccccc23)[C@@H](C)CN([C@@H](C)CO)C(=O)c2cc(NS(=O)(=O)c3cn(C)cn3)ccc2O1`, the result was inactive.
As for `CCn1c(SCc2cccc(F)c2)nnc1-c1ccncc1`, the compound was called inactive.
With `Cc1cccc(C)c1-n1nnnc1C1(C)CCC(=O)N1Cc1cccnc1` (stereo not drawn) the entry was “inactive”; with `O=C(NCC1CCCCC1)[C@@H]1[C@@H](CO)[C@@H]2Cn3c(cccc3=O)[C@H]1N2CCc1ccccc1`, “inactive”.
Turning to `C[C@H]1CCCCO[C@H](CN(C)C(=O)Nc2ccc(C(F)(F)F)cc2)[C@@H](C)CN([C@@H](C)CO)C(=O)c2cc(NC(=O)C3CCCCC3)ccc2O1`, the call was inactive.
As to `OC(c1ccccc1)C(NCc1ccccc1)c1ccccc1` (stereo not drawn), the result was inactive.
To `CCC(=O)Nc1ccc(NC(=O)c2oc3ccccc3c2C)cc1` belongs “inactive”.
`CC1(C)CC(NC(=O)COc2ccccc2Cl)CC(C)(C)N1`: the call was inactive.
On to `O=C(NC1CCCC1)C(C1CC1)n1c(C2CCCC2)nc2ccccc21` (stereo not drawn), for which the call was inactive.
With `CCOC(=O)c1ccc(S(=O)(=O)N2CCC(N3CCCCC3)CC2)cc1`, the result was inactive.
Consider `CCc1ccc(NC(=O)N(CCCN2CCOCC2)Cc2cccs2)cc1`, for which the call was inactive.
`COc1ccc(N(C(=O)c2cccnc2)S(=O)(=O)c2ccc(OC)c(OC)c2)cc1`: the compound was called inactive.
To `CO[C@@H]1CN(C)C(=O)c2ccc(NC(C)=O)cc2OC[C@@H](C)N(S(C)(=O)=O)C[C@H]1C` belongs “inactive”; to `CCc1ccc2cc(C)cc(C)c2n1`, “inactive”.
To `COc1ccc(S(=O)(=O)Nc2ccc3c(c2)C(=O)N([C@@H](C)CO)C[C@@H](C)[C@H](CN(C)S(=O)(=O)c2ccc(Cl)cc2)O3)cc1` belongs “inactive”.
To `CCCn1c(-c2ccc[nH]c2=O)nc2cc(C)c(C)cc21` belongs “inactive”; to `C[C@H]1CCCCO[C@@H](CN(C)C(=O)Nc2cccc3ccccc23)[C@@H](C)CN([C@@H](C)CO)C(=O)c2cc(NC(=O)Cc3ccccc3)ccc2O1`, “inactive”; to `Cc1cccc(C(=O)N2CCC(=O)N([C@H](COCc3ccc(Cl)cc3)Cc3ccccc3)CC2)c1`, “inactive”.
In the case of `Cc1c(C(=O)Nc2ccccc2F)sc2ncn(CC(=O)N3CCOCC3)c(=O)c12`, the compound was called inactive.
Take `Cc1nc2ccc(C(=O)NC(C)(C)C)cn2c1N(C)C(=O)CCc1ccccc1`: the result was inactive.
Turning to `O=C(Nc1ccc2ccccc2c1)C(C1CC1)n1c(=O)c(-c2cc3ccccc3[nH]2)nc2ccccc21` (stereo not drawn), the result was inactive.
To `COc1ccc(CCC(C)NCc2ccc(F)cc2)cc1` (stereo not drawn) belongs “inactive”.
To `CCCn1c(=N)n(CC(O)COc2ccc(C)cc2)c2ccccc21` (stereo not drawn) belongs “inactive”.
In the case of `CCN(C(=O)COC(=O)c1cc2c(s1)CCCCC2)C1CCS(=O)(=O)C1` (stereo not drawn), the call was inactive.
To `Cc1cc(C)n2c(NC3CCCC3)c(-c3cccnc3)nc2n1` belongs “inactive”.
To `CCOC(=O)C1CCN(Cc2c(C(=O)N3CCOCC3)nc3c(C)cccn23)CC1` belongs “inactive”.
To `CCCCC[C@H]1CN(CCc2ccccc2)C(=O)[C@@H]1CC(=O)NCc1ccc(OC)cc1` belongs “inactive”.
Turning to `CO[C@H]1CN(C)C(=O)c2cc(NC(=O)c3ccccc3F)ccc2OC[C@H](C)N(CC2CCOCC2)C[C@H]1C`, the call was inactive.
As to `CC(=O)N[C@@H]1CC[C@H](CCNC(=O)C2CCCC2)O[C@H]1CO`, the call was inactive.
Take `CC(C)NC(=O)Nc1ccc2c(c1)C(=O)N([C@@H](C)CO)C[C@H](C)[C@H](CN(C)C(=O)Nc1ccc3c(c1)OCO3)O2`: the call was inactive.
`COc1ccc(NC(=O)Nc2cccc3c2O[C@H](CN(C)S(=O)(=O)c2ccccc2)[C@H](C)CN([C@@H](C)CO)C3=O)cc1`: the call was inactive.
With `COc1ccc(S(=O)(=O)N2CCCC2C(=O)NCC(=O)Nc2cccc(Cl)c2C)cc1` (stereo not drawn) the entry was “inactive”; with `O=C(NCc1ccncc1)c1cccc(NS(=O)(=O)c2ccc(F)c(F)c2)c1`, “inactive”.

The record behind these values is PubChem BioAssay AID687030 (Broad Institute, 2013).
